Key:
Assay in all cases: PBM binding z-score (relative to random genomic background probes); higher = stronger binding; sequences stand for … in GC…GCGATTGACAGCGTAGAATGAAGG
[1] = tested on: FXR:RXRa (NR concentration 270 nM, RXRa partner concentration 90 nM)
Summary of the method: (§1)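 Antibodies against each partner of ligand-free nuclear receptor dimers (one per run) detected binding on custom Agilent 4×180K protein-binding microarrays after 1 h incubation. The double-stranded probes had 34-nt variable regions carrying direct-repeat seeds, single-nucleotide variants, half-site ablations and random human genomic background sequences. Binding z-scores, from regression-normalized fluorescence, use the random background probes as reference.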

[2] = tested on: LXRa:RXRa (NR concentration 270 nM, RXRa partner concentration 90 nM)
Summary of the method: as §1

[3] = tested on: LXRa homodimer (NR concentration 270 nM)
Summary of the method: as §1

[4] = tested on: LXRb:RXRa (NR concentration 270 nM, RXRa partner concentration 90 nM)
Summary of the method: as §1

[5] = tested on: LXRb homodimer (NR concentration 270 nM)
Summary of the method: as §1

[6] = tested on: PPARa:RXRa (NR concentration 270 nM, RXRa partner concentration 90 nM)
Summary of the method: as §1

[7] = tested on: PPARg:RXRa (NR concentration 180 nM, RXRa partner concentration 90 nM)
Summary of the method: as §1

[8] = tested on: PPARg:RXRa 270nM:90nM, anti-RXR (NR concentration 270 nM, RXRa partner concentration 90 nM)
Summary of the method: as §1

[9] = tested on: PPARg:RXRa 30nM:10nM, anti-RXR (NR concentration 30 nM, RXRa partner concentration 10 nM)
Summary of the method: as §1

[10] = tested on: PPARg:RXRa 90nM:30nM, anti-RXR (NR concentration 90 nM, RXRa partner concentration 30 nM)
Summary of the method: as §1

[11] = tested on: PPARg:RXRa DBDmut IVT, anti-RXR (DBD mutation: RXRa K156A/R161A, NR concentration 270 nM, RXRa partner concentration 90 nM)
Summary of the method: as §1

[12] = tested on: PPARg:RXRa IVT, anti-PPARg (NR concentration 270 nM, RXRa partner concentration 90 nM)
Summary of the method: as §1

[13] = tested on: PPARg DBDmut:RXRa IVT, anti-PPARg (DBD mutation: PPARg1 K132A/R137A, NR concentration 270 nM, RXRa partner concentration 90 nM)
Summary of the method: as §1

[14] = tested on: PPARg DBDmut IVT, anti-PPARg (DBD mutation: PPARg1 K132A/R137A, NR concentration 270 nM)
Summary of the method: as §1

[15] = tested on: PPARg homodimer (NR concentration 180 nM)
Summary of the method: as §1

[16] = tested on: PXR:RXRa (NR concentration 270 nM, RXRa partner concentration 90 nM)
Summary of the method: as §1

[17] = tested on: PXR homodimer (NR concentration 270 nM)
Summary of the method: as §1

[18] = tested on: RARa:RXR (NR concentration 270 nM, RXRa partner concentration 90 nM)
Summary of the method: as §1

[19] = tested on: RARa homodimer (NR concentration 270 nM)
Summary of the method: as §1

[20] = tested on: RARb:RXRa (NR concentration 270 nM, RXRa partner concentration 90 nM)
Summary of the method: as §1

Sequence | PBM binding z-score [1] | PBM binding z-score [2] | PBM binding z-score [3] | PBM binding z-score [4] | PBM binding z-score [5] | PBM binding z-score [6] | PBM binding z-score [7] | PBM binding z-score [8] | PBM binding z-score [9] | PBM binding z-score [10] | PBM binding z-score [11] | PBM binding z-score [12] | PBM binding z-score [13] | PBM binding z-score [14] | PBM binding z-score [15] | PBM binding z-score [16] | PBM binding z-score [17] | PBM binding z-score [18] | PBM binding z-score [19] | PBM binding z-score [20]
ATCGGAAGGTCGAGGTGAGTATAGAGAAAGGGAA | 2.07 | 1.65 | -0.107 | 1.23 | 0.134 | 2.5 | 1.23 | 1.33 | 0.513 | 0.876 | 0.383 | 1.36 | 0.811 | 0.693 | 1.44 | 1.1 | 0.218 | 1.59 | 0.522 | –
GCTCGGAGGACAAGGTCACAGCTTTGTCCGTAGA | 4.17 | 3.99 | 0.175 | 3.17 | 0.142 | 4.56 | 3.68 | 4.17 | 1.12 | 2.98 | 0.831 | 3.16 | 0.822 | -0.625 | 2.33 | 3.9 | 0.00215 | 4.35 | 0.243 | 4.21
TCTGCTATGTCAACGATGGTCAGCTAATCTGCTA | -0.367 | -0.339 | -1.07 | -0.513 | -0.553 | -0.269 | -0.313 | 0.46 | 1.01 | 0.668 | 0.814 | -0.00611 | 0.00527 | -0.18 | -1.25 | -0.217 | -1.19 | -0.446 | -1.27 | 0.575
TCTCGGAGGACACGAAGGTCAGCGCTTTCCAGAG | 1.84 | 1.77 | 0.379 | 1.68 | -0.754 | 2.31 | 0.453 | 2.02 | 2.12 | 1.93 | 1.48 | 1.41 | -0.389 | -0.884 | 2.23 | 2.49 | 0.985 | 3.06 | 0.313 | 3.95
CGTCCGAGGTCAATGCTAGGTCAGTGAAAGCATT | 7.31 | 5.94 | 2.78 | 5.22 | 1.08 | 5.78 | 5.25 | 5.35 | 1.89 | 4.18 | 3.56 | 4.42 | -0.103 | -0.0468 | 4.53 | 5.62 | 2.14 | 6.71 | 0.652 | 5.17
AGTCAAAGTTCACGAGGTAACGTAAGATTCAGCT | 7.1 | 6.36 | 3.51 | 4.18 | 1.13 | 5.7 | 7.78 | 7.53 | 4.79 | 7.08 | 1.37 | 4.03 | 1.17 | 0.67 | 2.91 | 5.13 | 2.45 | 4.95 | 1.29 | –
CCTAGTTGGTCAAGCTCACACACGCTATAGGTAC | 0.0686 | 0.299 | 0.418 | 0.309 | 0.719 | 0.0262 | 0.838 | 0.282 | 0.0303 | 0.00108 | 1.68 | 1.17 | 0.0557 | 0.393 | 0.772 | 0.179 | 0.39 | 0.432 | 1.68 | 1.14
ATCTCTAGGTAAAGTTCAGCGAAAGATCGATAGA | 1.69 | 2.33 | 1.67 | 1.65 | 0.72 | 2.81 | 3.77 | 4.78 | 2.56 | 4.27 | 2.11 | 2.5 | 1.45 | 1.53 | 1.49 | 2.29 | 1.48 | 2.06 | 0.708 | –
AGTAGCAGGCCAAGGGTCACTCAAGATTAGTCCG | 2.36 | 2.53 | 0.22 | 2.8 | -0.43 | 4.63 | 7.54 | 7.15 | 6.3 | 7.51 | 0.462 | 3.88 | -0.464 | -0.976 | 1.7 | 3.19 | -0.0466 | 4.3 | 0.186 | 3.65
TCTCGGAGGACACGAAAGGTCAGTGCTCGACATC | 2.42 | 3.37 | 3.24 | 2.99 | -0.000616 | 2.99 | 0.746 | 2.29 | 2.43 | 2.19 | 1.47 | 1.67 | -0.413 | -0.365 | 3.45 | 3.79 | 0.68 | 4.07 | 1.12 | 4.13
CCTACTGGGCCAAAAAGGTAATTGATGCCGATAA | -0.234 | -0.225 | -0.561 | -0.28 | -0.84 | 0.543 | 0.593 | 1.19 | -0.018 | 0.799 | 3.15 | 2.69 | 0.336 | -0.668 | -0.39 | -0.331 | -0.647 | 0.114 | 0.142 | 0.108
CCTCGGAGGACAACAGGATGTCAGAGCTGCCAGA | -0.208 | -0.272 | -0.316 | -0.845 | -1.16 | -0.631 | 0.183 | -1.12 | -0.754 | -1.23 | 0.0272 | -0.669 | -0.339 | -1.74 | -0.00372 | -0.729 | -0.378 | -0.712 | -0.0154 | 1.13
CAGCCTAGTTCAGGGCCAGTATAGGAGGAACGTT | 0.0528 | -0.124 | -0.0841 | -0.218 | -0.532 | -0.241 | -0.041 | -0.6 | -0.567 | -0.509 | -0.416 | -0.592 | -0.87 | -0.941 | -0.37 | -0.0793 | 0.431 | -0.13 | -0.131 | 1.05
CCTGGCAGGCCAGGGTCACTCAAGCATTTCGCTT | 2.34 | 2.07 | -0.539 | 2.18 | -1.2 | 3.35 | 0.292 | 1.27 | -0.621 | 0.206 | -0.558 | 0.531 | -1.01 | -1.58 | 0.712 | 3.01 | -0.393 | 3.1 | -0.89 | 2.91
AGCGAAAGGTCGAAGGTGAGTATACCCACCCGAA | 4.1 | 3.39 | -0.15 | 2.68 | -0.267 | 4.61 | 4.72 | 5.09 | 2.12 | 4.25 | 0.0438 | 2.06 | 0.39 | -0.438 | 1.16 | 2.97 | -0.17 | 4.28 | 0.406 | 3.6

From the supplement of paper PMC6555819
